Among the test systems are NCI-H23 lung; NCI-H226 lung; NCI-H322M lung; HOP-62 NSCLC; NCI-H460 lung; HOP-92 NSCLC; NCI-H522 lung; A549/ATCC NSCLC; 786-0 renal; COLO 205 colon; DU-145 prostate; K-562 leukemia; MALME-3M melanoma; MDA-MB-231 breast; RXF 393 renal; SF-268 CNS; SF-295 CNS; SF-539 CNS; UACC-257 melanoma; M14 melanoma.
Holding throughout (test): NCI-60 one-dose screen, 48 h (100 = growth as untreated, 0 = no growth, -100 = all killed)
Conditions in all cases: 10 µM unless noted

Each structure is given as a SMILES string. Compounds without any hit were thinned out: in the full panel of roughly 83,000, 20% have a hit.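 Cell lines were cultured in 96-well plates, exposed to a single compound concentration, and assessed for percent growth 48 hours later.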 A number with no mark means an inactive call. The source made the active and inactive calls. How the source made its calls: active means growth percent below 10; inactive means the rest.

For seven compounds, growth results are on record in PubChem BioAssay (NCI).

For `CCOC(=O)c1ccc[nH]1`, the growth with NCI-H23 lung was 87.7%; in the assay with NCI-H226 lung, 99.3%; in the assay with NCI-H322M lung it was 84.3%; in the assay with HOP-62 NSCLC it was 83.5%; with NCI-H460 lung, 105%; in the assay with HOP-92 NSCLC, 80.4%. Also, the growth in the assay on NCI-H522 lung is 88.4%; in the assay with A549/ATCC NSCLC, 93%; with 786-0 renal, 93.1%; in the assay on COLO 205 colon, 134%; in the assay on DU-145 prostate, 116%; in the assay with K-562 leukemia it was 88.5%. Also, the growth in the assay on MALME-3M melanoma was 87.7%; with MDA-MB-231 breast it was 126%; in the assay with RXF 393 renal, 94.1%; with SF-268 CNS, 100%; in the assay with SF-295 CNS, 114%; in the assay on SF-539 CNS, 91.9%. Besides, the growth is 90.8% in the assay on UACC-257 melanoma and 96.2% in the assay on M14 melanoma.
`CCN(CC)CCOc1ccc2c(-c3ccccc3)c(-c3ccc(OC)cc3)c(=O)oc2c1`: the growth is 70.3% in the assay with NCI-H23 lung; 85.2% in the assay on NCI-H226 lung; 122% in the assay on NCI-H322M lung; 95% in the assay on HOP-62 NSCLC; 57.4% in the assay with NCI-H460 lung; 63.9% in the assay with HOP-92 NSCLC. Also, the growth in the assay with NCI-H522 lung is 66.8%; in the assay with A549/ATCC NSCLC it was 70.6%; in the assay on 786-0 renal, 65.9%; in the assay on COLO 205 colon, -38.8% (active); in the assay on DU-145 prostate it was 95.6%; with K-562 leukemia, 25%. The growth in the assay with MALME-3M melanoma is 83%; in the assay on MDA-MB-231 breast it was 67.3%; in the assay with RXF 393 renal, 50.9%; with SF-268 CNS it was 89.8%; with SF-295 CNS, 62.9%; in the assay on SF-539 CNS, 58.7%. In addition, the values for the growth in the assay with UACC-257 melanoma and with M14 melanoma were 18.1% and -7.02% (active), respectively.
Take `C1CCC(N2CN3c4nonc4N4CN(C5CCCCC5)CN5c6nonc6N(C2)C3C45)CC1` (stereo not given): the growth with NCI-H23 lung was 98.4%; in the assay on NCI-H226 lung, 96.4%; in the assay with NCI-H322M lung, 95.6%; with HOP-62 NSCLC, 97.2%; in the assay with NCI-H460 lung, 99.4%; with HOP-92 NSCLC, 82.1%. Moreover, the growth in the assay on NCI-H522 lung was 92.1%; with A549/ATCC NSCLC, 92.4%; with 786-0 renal, 108%; with COLO 205 colon, 107%; with DU-145 prostate, 104%; with K-562 leukemia, 82.1%. Besides, the growth in the assay on MALME-3M melanoma is 91.5%; in the assay on MDA-MB-231 breast, 106%; with RXF 393 renal, 103%; in the assay with SF-268 CNS, 96.5%; in the assay on SF-295 CNS, 91.6%; in the assay with SF-539 CNS, 101%. The figures for the growth in the assay with UACC-257 melanoma and in the assay on M14 melanoma were 99.2% and 96%, respectively.
`Cn1c2ccccc2c2c3c(c4c5cc(Br)ccc5n(C)c4c21)C(=O)N(O)C3=O`: the growth was 2.91% (active) in the assay with NCI-H23 lung; 14.8% in the assay on NCI-H226 lung; 31.8% in the assay on NCI-H322M lung; 0.364% (active) in the assay on HOP-62 NSCLC; 4.42% (active) with NCI-H460 lung; 40.8% with HOP-92 NSCLC. For the same compound, the growth in the assay on NCI-H522 lung was 25.4%; in the assay with A549/ATCC NSCLC, 40.3%; in the assay with 786-0 renal it was 14.6%; in the assay with COLO 205 colon, 23.2%; in the assay with DU-145 prostate it was -50.7% (active); with K-562 leukemia, 10.4%. The growth was 42.4% in the assay on MALME-3M melanoma; -32% (active) with MDA-MB-231 breast; -24.8% (active) in the assay with RXF 393 renal; -0.663% (active) with SF-268 CNS; 25.9% in the assay with SF-295 CNS; -27.7% (active) with SF-539 CNS. Moreover, the growth was 48.6% with UACC-257 melanoma and -5.5% (active) in the assay with M14 melanoma.
Regarding `COc1ccc2c(c1)CC[C@@H]1[C@@H]2CC[C@]2(C)C3C(=CC(COC(C)=O)C4C(=O)N(c5ccc(Cl)cc5)C(=O)C43)C[C@@H]12` (stereo not given in full), the growth is 91.8% with NCI-H23 lung; 97.3% with NCI-H226 lung; 107% in the assay on NCI-H322M lung; 98.4% in the assay on HOP-62 NSCLC; 110% in the assay with NCI-H460 lung; 90.7% with HOP-92 NSCLC. Also, the growth with NCI-H522 lung is 89.9%; with A549/ATCC NSCLC, 110%; in the assay with 786-0 renal it was 111%; with COLO 205 colon, 118%; in the assay with DU-145 prostate, 106%; with K-562 leukemia it was 52.4%. Also, the growth with MALME-3M melanoma is 101%; in the assay on MDA-MB-231 breast, 103%; in the assay on RXF 393 renal, 110%; in the assay on SF-268 CNS it was 91.7%; in the assay on SF-295 CNS it was 105%; with SF-539 CNS, 114%. For the same compound, the growth with UACC-257 melanoma was 109%; in the assay on M14 melanoma it was 98.8%.
As for `CN(C)c1ccc(/C=C2\C=C(c3nc4ccccc4s3)OC2=O)cc1`, the growth with NCI-H23 lung is 91.9%; with NCI-H226 lung, 82.2%; in the assay with NCI-H322M lung it was 93.2%; in the assay with HOP-62 NSCLC it was 91.7%; in the assay with NCI-H460 lung, 95.2%; in the assay with HOP-92 NSCLC, 77.8%. The growth is 89.4% with NCI-H522 lung; 94.7% in the assay on A549/ATCC NSCLC; 102% with 786-0 renal; 102% with COLO 205 colon; 104% in the assay with DU-145 prostate; 83.8% in the assay on K-562 leukemia. The growth was 98.3% with MALME-3M melanoma; 73.9% in the assay with MDA-MB-231 breast; 110% in the assay with RXF 393 renal; 98.6% with SF-268 CNS; 92% in the assay with SF-295 CNS; 104% in the assay on SF-539 CNS. Moreover, the results for the growth in the assay on UACC-257 melanoma and in the assay with M14 melanoma were 114% and 101%, respectively.
`CC(O)CNC(Cc1ccccc1)c1ccc2c(c1)OCO2` (stereo not given): the growth with NCI-H23 lung is 98.5%; in the assay with NCI-H226 lung, 90%; with NCI-H322M lung, 93.6%; in the assay with HOP-62 NSCLC, 60.9%; with NCI-H460 lung, 103%; in the assay on HOP-92 NSCLC it was 67.2%. For the same compound, the growth in the assay on NCI-H522 lung is 71.9%; in the assay on A549/ATCC NSCLC, 84.6%; in the assay with 786-0 renal, 83%; in the assay on COLO 205 colon, 71.4%; in the assay on DU-145 prostate it was 107%; in the assay with K-562 leukemia, 90.5%. The growth was 91% in the assay on MALME-3M melanoma; 99.5% in the assay on MDA-MB-231 breast; 110% with RXF 393 renal; 95.9% in the assay on SF-268 CNS; 88.8% in the assay with SF-295 CNS; 87.4% in the assay with SF-539 CNS. The growth with UACC-257 melanoma is 103%; with M14 melanoma it was 80.4%.
